High-throughput results (PubChem BioAssay)
Hits are enriched below; roughly 9.4% of the tested compounds scored in any of these assays.
NPC1 prom act – qHTS Assay for NPC1 Promoter Activators; Potency, µM (highest dose often 9.22 µM), inactives show at the top dose activation, hits mostly activators; 320,000 tested, 2.4% active; Huh7 NPC1 promoter luciferase reporter, 24 h; AID 485313, 2010; further: % of control where 0% means no effect; nearly all actives have a fitted effect of over 60% in size
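Compounds in DMSO were transferred onto Huh7 NPC1-luciferase reporter cells pre-incubated 2 h; after 24 h at 37 °C, Amplite reagent was dispensed and luminescence recorded 10 min later.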
SMN2 splice up – qHTS Assay for Enhancers of SMN2 Splice Variant Expression; HEK293 SMN2-luciferase splicing reporter, luminescence, 30-36 h; AID 1458, 2008; Potency, µM (series often up to 46.1 µM), inactives show top-dose activity change, positive = activation, usual class: activators; 210,000 tested, 2.8% active; further: % of control where 0% means no effect; nearly all actives have a fitted effect of over 55% in size
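qHTS luciferase splicing reporter: luminescence rises when SMN2 exon 7 is included in transfected HEK293 cells. Compound exposure lasted 30-36 h at 37C, with 4.5 mM final sodium butyrate as control, followed by a ONE-Glo read.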
Rab9 prom act – qHTS Assay for Rab9 Promoter Activators; Potency, µM (doses to about 9.22 µM), inactives show at the highest dose activation, negative = inhibition, usual class: activators; AID 485297, 2010; 320,000 tested, 2.8% active; Huh7 Rab9 promoter-luciferase reporter, luminescence, 24 h; further: % of control where 0% means no effect; nearly all actives have a fitted effect of over 60% in size
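Using Huh7 cells stably transfected with Rab9 promoter–luciferase, compounds were incubated 24 h at 37 °C, 5% CO2; luciferase luminescence was read 10 min after reagent addition.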
ELG1 repair inh – qHTS screen for small molecules that inhibit ELG1-dependent DNA repair in human embryonic kidney (HEK293T) cells expressing luciferase-tagged ELG1; HEK293T ELG1-luciferase reporter, luminescence, 16 h; DNA damage induced by 5-fluorouridine; AID 504467, 2011; Potency, µM (series often up to 46.1 µM), without a hit: at the highest dose activity change, negative = inhibition, hits mostly inhibitors; 330,000 tested, 2.3% active; further: on the % scale 0 is the no-effect control and ±100 the full control effect; nearly all actives have a fitted effect of over 55% in size
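Overnight (16 hr) co-exposure of 2,000 cells/well to 5-fluorouridine and compound at 37 °C preceded detection. Luciferase was quantified via ONE-Glo luminescence; loss of signal denotes inhibition.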
FLuc counter – qHTS profiling assay for firefly luciferase inhibitor/activator using purifed enzyme and Km concentrations of substrates (counterscreen for miR-21 project). 360,000 tested, 6.9% active. AID 588342, 2011. Luciferin 4-monooxygenase (Photinus pyralis), P08659. Potency, µM (highest dose often 57.5 µM), inactives show at the top dose activity change, negative = inhibition, hits mostly inhibitors. purified FLuc, Km substrates, luminescence inhibition;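 further: plate controls were vehicle for no effect and reference inhibitor for full effect; nearly all actives have a fitted effect of over 55% in size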
Target sequence (P08659 whole entry, looked up): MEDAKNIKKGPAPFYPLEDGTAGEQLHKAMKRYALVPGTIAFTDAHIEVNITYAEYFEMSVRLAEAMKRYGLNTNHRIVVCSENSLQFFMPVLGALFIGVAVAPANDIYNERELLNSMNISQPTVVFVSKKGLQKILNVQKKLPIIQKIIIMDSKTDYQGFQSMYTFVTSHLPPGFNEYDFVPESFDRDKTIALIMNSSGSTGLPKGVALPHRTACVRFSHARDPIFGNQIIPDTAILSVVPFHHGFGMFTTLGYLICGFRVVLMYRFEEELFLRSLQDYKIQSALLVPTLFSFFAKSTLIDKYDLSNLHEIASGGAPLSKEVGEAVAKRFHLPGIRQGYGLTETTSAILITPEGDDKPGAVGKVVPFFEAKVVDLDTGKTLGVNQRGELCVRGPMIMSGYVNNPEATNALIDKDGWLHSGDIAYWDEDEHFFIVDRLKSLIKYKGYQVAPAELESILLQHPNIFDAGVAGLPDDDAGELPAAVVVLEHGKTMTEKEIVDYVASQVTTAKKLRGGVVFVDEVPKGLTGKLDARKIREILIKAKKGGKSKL
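Purified P. pyralis luciferase (10nM final) with 10uM D-luciferin and 10uM ATP (Km levels) in 50mM Tris acetate pH 7.5, 10mM Mg acetate, 0.01% Tween-20, 0.05% BSA; qHTS 6-point titration, ~60 µM downward; luminescence read.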
ELG1 genotox – qHTS screen for small molecules that induce genotoxicity in human embryonic kidney (HEK293T) cells expressing luciferase-tagged ELG1. 330,000 tested, 1.3% active. Potency, µM (doses to about 46 µM), without a hit: at the highest dose activity change, positive = activation, usual class: activators. HEK293T ELG1-luciferase reporter, luminescence, 16 h. AID 504466, 2011; further: % of control where 0% means no effect; nearly all actives have a fitted effect of over 60% in size
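Cells (2,000/well) expressing the ELG1-luciferase fusion are dosed by pin tool and kept 16 hr at 37 °C, 5% CO2. Signal comes from ONE-Glo luciferase reagent after 30 min at room temperature.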
* hit, by the source's call; ? = inconclusive; / = not tested or not shown; [ ] = remark or other dose. The call rests on the fitted dose curve; in most records, active means well fitted curve in the direction sought with a large enough effect; inconclusive means small, poorly fitted or top-dose-only effect, or another doubt; inactive means no such curve, though single readings can be large; an effect the other way counts as inactive or inconclusive. Potency means the concentration at half of the fitted maximal effect.

SMILES | NPC1 prom act | SMN2 splice up | Rab9 prom act | ELG1 repair inh | FLuc counter | ELG1 genotox
Brc1ccc(-c2csc(N3CCC(c4ccccc4)C3)n2)cc1 (centres undefined) | ? | -33% | ? | ? | 6µM* | 8%
COc1ccc(/C=N/NC(=O)c2ccc(Br)cc2)cc1CN1CCOCC1 | 5% | / | -3% | -5% | 0% | -1%
CC1(C)C(=O)N(CC(=O)Nc2cccc(F)c2)c2ccc(S(=O)(=O)N3CCCCC3)cc21 | / | / | / | / | -1% | /
CCOC(=O)C1CCCN(c2c(C(=O)c3ccc(C)cc3)cnc3ccc(OCC)cc23)C1 (centres undefined) | / | -6% | / | / | -9% | /
Cc1ccc(CNc2ccc3c(c2)ncn3C(C)(C)C)cc1 | 1.8µM* | 10µM* | 4µM* | ? | 9.5µM* | ?
COc1ccc(CCNc2nc(-c3ccc(NC(C)=O)cc3)cs2)cc1OC | 0% | -44% | 0% | ? | ? | -20%
O=C(OCc1csc(-c2ccccc2)n1)c1ccccc1O | 27% | 20% | 4µM* | ? | 6µM* | ?
CCOC(=O)N1CCN(C(=O)CSCC(=O)Nc2nc(-c3ccc(OC)cc3)cs2)CC1 | 28% | ? | 28% | 0% | ? | 0%
O=C(NCc1ccccn1)c1cc(Cl)ccc1OCc1ccccc1 | -1% | / | 8% | 16µM* | -11% | -18%
O=C(Nc1ccc(Oc2ccc(NC(=O)c3ccco3)c(NC(=O)c3ccco3)c2)cc1)c1ccco1 | 2% | ? | -2% | 16µM* | -9% | -17%
CCOC(=O)c1ccc(NC(=O)Cc2ccc(-n3c(CC)nc4cccnc43)cc2)cc1 | / | / | / | / | -12% | /
NNC(=O)c1ccc(Cn2cccn2)o1 | 1% | / | 1% | 6% | ? | 1%
Clc1ccccc1Nc1nc(-c2cccnc2)cs1 | 3.2µM* | 2.8µM* | 0.71µM* | ? | 1.7µM* | ?
COc1ccc(NC(=O)c2cc3ccccn3n2)cc1 | 1µM* | 6.3µM* | ? | ? | 2.1µM* | 1.2µM*
CCN(CC)S(=O)(=O)c1cccc(C(=O)N/N=C/c2cccc(O)c2O)c1 | -7% | -67% | -2% | 4% | 8.5µM* | ?
Cc1cc(CN2CCCC(C(=O)Nc3ccc(-c4nc5ccccc5[nH]4)cc3)C2)n[nH]1 (centres undefined) | ? | / | ? | ? | 15µM* | 19%
C[C@@H]1CN([C@H](C)CO)C(=O)c2cc(NC(=O)Nc3ccc(C(F)(F)F)cc3)ccc2O[C@H]1CN(C)Cc1ccc(Cl)c(Cl)c1 | / | / | / | ? | / | -7%
O=C(Nc1nc(-c2ccccc2)ns1)c1cccs1 | ? | 13µM* | ? | ? | 15µM* | 3%
O=C1NC(=S)S/C1=C\C=C\c1ccc([N+](=O)[O-])o1 | -43% | / | -49% | ? | 24µM* | ?
Cc1ccc2c(=O)cc(C(=O)Nc3c(C(=O)c4ccccc4)oc4ccccc34)oc2c1 | / | 9% | / | / | 1% | /
c1ccc(CCCNc2ncnc3nc[nH]c23)cc1 | 9% | -13% | 1% | -15% | -17% | 1%
O=C(Cc1ccccc1)Nc1nc(=O)c2ccccc2s1 | -2% | 1% | / | ? | 5% | 4%
COc1ccccc1C(=O)Nc1ccc(C(=O)OCc2cc(=O)n3nc(C)sc3n2)cc1 | / | / | / | / | -6% | /
COc1ccc2cc(C3CC(c4ccco4)=NN3S(=O)(=O)c3ccccc3)c(Cl)nc2c1 (centres undefined) | 0% | 9% | -11% | -23% | 4% | -5%
Cc1ccc(CC2CC(=O)N(c3ncccn3)C2=O)cc1 (centres undefined) | -1% | / | -2% | ? | 1% | 1%
CCCC(=O)Nc1nnc(S(=O)(=O)N(C)c2ccccc2)s1 | / | / | / | / | 0.85µM* | /
CCc1ccc(CNC(=O)c2cccc(-n3cnc4cccnc43)c2C)cc1 | / | / | / | / | 4% | /
COc1ccc(C(=O)O/N=C(/c2cccs2)C(C)(C)C)cc1 | -2% | / | 1% | 14% | -11% | -1%
